LYPLA1 inh: counter-screen for PME1 inhibitors: inhibitors of human LYPLA1. O75608. recombinant LYPLA1, FP-Rh probe fluorescence polarization. inhibition, % at 5.9 µM. hit rate 0.16% among 320,000;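 active means inhibition above the mean of all tested compounds plus 3 SD, set per campaign, cut at about 14% in these data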;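 further: inhibitors block serine hydrolase probe labeling of LYPLA1 so polarization falls; 0% = enzyme with DMSO and 100% = wells lacking LYPLA1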
LYPLA2 inh: blocks human lysophospholipase 2, a PME1 counter-screen; AID 2177; hit rate 0.38% among 320,000; recombinant LYPLA2, FP-Rh probe fluorescence polarization; inhibition, % at 5.9 µM;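 active means inhibition above the screen-wide mean plus 3 SD, limit set per campaign, cut at about 26% in these data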;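 further: 0% = LYPLA2 with DMSO and 100% = wells lacking LYPLA2 enzyme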
ZTA counter: counter-screen for EBNA-1 inhibitors: inhibitors of Epstein-Barr virus ZTA | P03206 | ZTA-DNA binding, fluorescence polarization | inhibition, % at 11 µM | hit rate 0.15% among 320,000; in the data active means inhibition above about 33%
PREPL inhibitor: human PREPL enzyme inhibition; Q4J6C6; AID 2751; recombinant PREPL, fluorescence polarization activity-based probe; inhibition, % at 5.96 µM; hit rate 0.68% among 320,000; in the data active means inhibition above about 43%;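 further: 0% = enzyme with DMSO and 100% = wells lacking enzyme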
Target sequence (Q4J6C6 whole entry, looked up): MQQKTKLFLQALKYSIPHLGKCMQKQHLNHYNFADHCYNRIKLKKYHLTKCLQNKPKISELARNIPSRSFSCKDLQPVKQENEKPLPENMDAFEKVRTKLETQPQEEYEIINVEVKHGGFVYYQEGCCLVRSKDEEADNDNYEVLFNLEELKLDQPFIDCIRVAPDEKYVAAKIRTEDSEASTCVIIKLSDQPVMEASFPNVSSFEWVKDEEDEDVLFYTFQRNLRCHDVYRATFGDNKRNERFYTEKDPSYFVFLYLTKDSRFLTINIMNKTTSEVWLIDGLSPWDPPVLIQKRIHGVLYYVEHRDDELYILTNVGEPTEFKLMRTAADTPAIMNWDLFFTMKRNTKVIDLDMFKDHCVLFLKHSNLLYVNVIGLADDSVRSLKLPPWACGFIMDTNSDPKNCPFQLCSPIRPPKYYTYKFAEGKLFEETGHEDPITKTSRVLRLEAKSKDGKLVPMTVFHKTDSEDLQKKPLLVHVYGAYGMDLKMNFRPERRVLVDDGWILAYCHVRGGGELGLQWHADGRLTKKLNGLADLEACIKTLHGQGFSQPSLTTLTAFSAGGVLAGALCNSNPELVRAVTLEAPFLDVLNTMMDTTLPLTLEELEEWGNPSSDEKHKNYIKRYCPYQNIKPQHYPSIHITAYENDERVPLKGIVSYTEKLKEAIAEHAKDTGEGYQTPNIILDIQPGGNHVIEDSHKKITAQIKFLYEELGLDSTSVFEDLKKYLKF
EBNA-1 inh: blocks EBNA-1 binding to DNA; EBNA-1 DNA binding, fluorescence polarization; AID 1950; hit rate 0.34% among 300,000; inhibition, % at 14.8 µM; in the data active means inhibition above about 28%
LYPLA1 confirm: counter-screen for PME1 inhibitors: confirmation of human LYPLA1 inhibitors | inhibition, % at 5.9 µM | hit rate 69% among 480 | recombinant LYPLA1, FP-Rh probe fluorescence polarization | shares compounds with LYPLA1 inh;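 active means mean inhibition across replicates above the hit cutoff set in the primary screen, cut at about 15% in these data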;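 further: loss of FP-Rh probe labeling of LYPLA1 seen as lower polarization; 0% = LYPLA1 with DMSO and 100% = wells lacking LYPLA1 enzyme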
* hit, by the source's call; . = no result shown. Rows were chosen to be rich in hits. Some 1.3% of all compounds tested hit in one or more screens of this group.

SMILES | LYPLA1 inh | LYPLA2 inh | ZTA counter | PREPL inhibitor | EBNA-1 inh | LYPLA1 confirm
CCc1nc(NC(C)(C)C)c2cnn(-c3ccccc3)c2n1 | -3 | -3 | -24 | 5 | -2 | .
CC1(OC(=O)c2cnc3ccccc3n2)C(=O)C=C2C=C(C3CC3)OC=C2C1=O (stereo not drawn) | 58* | 76* | 48* | 33 | 28* | 27*
COc1ccc(/C=C/C(=O)Oc2ccc(C)c(C)c2)cc1OC | 1 | 2 | 21 | 7 | 0 | .
COC(=O)CCCC(=O)N1CCCC(C(=O)c2ccc(-c3ccccc3)cc2)C1 (stereo not drawn) | 21* | 3 | 1 | 0 | 3 | 29*
Cc1ccc(NC(=O)COc2ccc(/C=C3/SC(=Nc4ccccc4)N(Cc4cccnc4)C3=O)cc2)cc1 | 68* | 0 | 7 | -3 | 6 | -1
OCCN(CCO)c1ccc(C(c2ccccc2Cl)c2ccc(N(CCO)CCO)cc2Cl)c(Cl)c1 | 15* | 14 | 0 | 29 | 3 | 17*
O=C(OCC(=O)N1CCCCC1)c1ccc2c(c1)C(=O)N(Cc1ccco1)C2=O | -1 | 3 | 5 | 5 | . | .
Cc1ccc(C(=O)N/N=C\c2ccc(Br)o2)o1 | 0 | 0 | -8 | 2 | -6 | .
COc1cc([N+](=O)[O-])ccc1N | 1 | 4 | 10 | -7 | 5 | .
Cc1ccc(C2(COC(=O)C(C)C)CO2)c(OC(=O)C(C)C)c1 (stereo not drawn) | 29* | 4 | 6 | 13 | -8 | 1
C=CCN(c1ccccc1C(=O)O)S(=O)(=O)c1ccc(C)cc1 | -2 | -12 | 11 | 8 | -6 | .
COc1ccc(CNC(=O)Cn2ccc3cc(S(=O)(=O)N4CCCC4)ccc32)cc1OC | 24* | 13 | 6 | 11 | 6 | 3
COc1ccc([C@H]2CC(=O)C=C(c3ccc(C)c([N+](=O)[O-])c3)C2)cc1 | 18* | 15 | -33 | 10 | . | 17*
CNC(=S)N(CCc1c(C)[nH]c2ccc(C)cc12)Cc1cccnc1 | 2 | 2 | 7 | -27 | 2 | .
C#CCN(Cc1ccco1)C(=O)c1ccc(OC2CCN(Cc3ccccn3)CC2)cc1 | -2 | -3 | 3 | 4 | 2 | .
COc1ccc(CCNC(=O)CN(CCc2ccccc2)S(C)(=O)=O)cc1OC | 22* | 2 | -9 | 5 | 3 | 3
CCOC(=O)c1c(NC(=O)CSc2ncnc3ccccc23)sc(C(C)=O)c1C | 16* | 5 | -2 | 3 | 11 | 8
C=CCSc1nc(N)c(C#N)c(-c2ccccc2)c1C#N | 14* | 8 | -4 | -2 | 27 | 12
O=C(CN1C(=O)C2C3CC(C(Br)C3Br)C2C1=O)Nc1ccc(C(=O)O)cc1 (stereo not drawn) | 0 | -6 | 6 | -13 | 3 | .
COC(=O)c1cccc(NC(=O)c2ccc3c(c2)C(=O)N(Cc2cccnc2)C3=O)c1 | 20* | 8 | -3 | -3 | 2 | 19*
COc1ccc(C(C(=O)NC(C)(C)C)N(C(=O)CCC(=O)Nc2cc(C)on2)c2ccccc2F)cc1 (stereo not drawn) | 15* | 2 | -4 | 7 | -3 | 1
O=C(NC(=S)Nc1ccc(S(=O)(=O)N2CCCC2)cc1)c1cccs1 | -3 | -8 | 14 | 4 | -8 | .
CN(C)c1ccc(S(=O)(=O)NCC(=O)NCc2ccccc2)cc1[N+](=O)[O-] | 1 | 12 | -9 | 7 | 5 | .
CCN(CC)c1cccc(OC2=NS(=O)(=O)c3ccccc32)c1 | 15* | 16 | 7 | 20 | 4 | 0
CC1CCc2c(sc(NC(=O)CN3CCN(C(=O)c4ccco4)CC3)c2C#N)C1 (stereo not drawn) | 42* | 25 | -7 | 14 | 6 | 42*
SMILES | LYPLA1 inh | LYPLA2 inh | ZTA counter | PREPL inhibitor | EBNA-1 inh | LYPLA1 confirm
C/C(=N\NC(=O)c1nnn(-c2nonc2N)c1-c1cccs1)c1ccncc1 | 25* | 6 | -34 | 10 | -3 | 1
Cc1ccc(CN2CCN(/N=C/c3ccc(Cl)c([N+](=O)[O-])c3)CC2)cc1 | 2 | 7 | -14 | 30 | -18 | .
O=C(COc1ccc(Cl)cc1)N1CCN(c2ccc([N+](=O)[O-])c(N3CCCCC3)c2)CC1 | 66* | 21 | 4 | 27 | -1 | 79*
COc1ccc(C(=O)Oc2cccc(Nc3ncnc4ccccc34)c2)cc1OC | 16* | 6 | -14 | 2 | -14 | 15*
COc1ccccc1-c1nnc(SCC(=O)NNC(=O)c2ccccc2F)n1C | 24* | 7 | -11 | 19 | . | 4
NNC(=O)c1nc(Cl)c(Cl)c(N)c1Cl | 3 | 0 | 4 | 13 | 8 | .
CC1=NN(c2ccccc2)C(=O)/C1=C/c1c(O)n(-c2ccc(F)c(Cl)c2)[nH]c1=O | 26* | 14 | -2 | 31 | -4 | 14
O=C(Nc1ccc(Nc2ccncc2)cc1)c1ccc([N+](=O)[O-])cc1 | 2 | 7 | -6 | 6 | 1 | .
COc1cc(/C=C(\C#N)c2nc3ccc(C)cc3[nH]2)c([N+](=O)[O-])cc1OC | -3 | 1 | 3 | 22 | -5 | .
Cc1ccc(/C=N/NC(=O)CSc2nc3nc(C)cc(C)n3n2)cc1 | 0 | -3 | -6 | 24 | -6 | .
O=C(CCCOc1ccc(Br)cc1)Nc1nnc(C2CC2)s1 | -5 | -3 | -12 | -2 | . | .
COc1ccccc1-n1cc(C(=O)NCC(=O)NCc2ccc(F)cc2)c2ccccc2c1=O | 0 | 4 | 13 | 0 | 11 | .
Cc1ccc(N/C=C(/C#N)c2ccsc2)cc1 | 1 | 0 | 7 | 37 | 9 | .
CCCCc1ccc(NC(=O)C(=O)NCCN2CCN(Cc3ccc([N+](=O)[O-])cc3)CC2)cc1 | -4 | -4 | 0 | 10 | -1 | .
Cc1ccc(OCCNC(=O)/C=C/c2ccccc2)cc1C | 0 | -2 | 0 | -34 | -5 | .
COc1ccccc1-c1nnc(SCC(=O)NC2CC2)n1C | 1 | 6 | 0 | 8 | . | .
CCOC(=O)C(C)(C)Oc1ccc(Cl)cc1 | 0 | 2 | -18 | 7 | 7 | .
CC(C)[C@H](NC(=O)C1CCN(C(=O)[C@@H]2CCCN2)CC1)C(=O)NCc1ccc(F)cc1 | 1 | 2 | -11 | 14 | -4 | .
COc1ccc(-n2c(C)c([N+](=O)[O-])c3ccc(O)c(CN4CCCCC4)c32)cc1 | 54* | 25 | -5 | 38 | -8 | 65*
CCN(CC)S(=O)(=O)c1cccc(-c2nnc(SCc3nc4ccccc4s3)o2)c1 | 14* | -7 | 3 | 5 | -3 | 21*
Fc1ccc(-n2cc(-c3ccccc3)c3c(NN4CCOCC4)ncnc32)cc1 | 1 | 3 | -6 | 24 | -4 | .
C#CCOCCOCCOCCNc1nc(N2CCN(C(=O)Cn3cc(CCCCN)nn3)CC2)nc(N2CCN(C(=O)Cn3cc(CC(C)O)nn3)CC2)n1 (stereo not drawn) | -1 | 0 | 8 | -3 | 1 | .
O=C(NCC(=O)N1CCN(c2cccc(Cl)c2)CC1)c1ccc(Br)o1 | 14* | 7 | -4 | 3 | 10 | 16*
CCOC(=O)c1cnc(SCC(=O)Nc2ccc(N3CCOCC3)c(Cl)c2)nc1N | 16* | 12 | -3 | -3 | 1 | 26*
